# Sampled rows, rich in hits. Any-hit rate of the full collection: about 3.3%.
# Tau filament bind – binds recombinant human tau filaments. P10636. recombinant tau filaments, thioflavin S fluorescence, 15 h; filaments grown with octadecylsulfate alongside compound. Potency, µM (titrated, usually from 57.1 µM), for inactives: at the top dose activity change, negative = inhibition. 71,000 compounds, 2% hits. AID 596;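 also: potency is read from the fitted curve at half-maximal effect; % is scaled to controls: 0 for no effect and ±100 for the full control effect; actives lower thioflavin S fluorescence by blocking filaments or displacing dye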
#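 His-tagged recombinant human tau (exons 2, 3 and 10 included), 1 uM, was induced to fibrillize by 30 uM sodium octadecylsulfate with compound present. After 15 h at 37 C, thioflavine S fluorescence (ex 450, em 510 nm) was read.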
# ALOX15 inhib – inhibitors of human 15-lipoxygenase (ALOX15); P16050; 74,000 compounds, 1.4% hits; AID 887; Potency, µM (highest dose often 57.1 µM), for inactives: at the highest dose activity change, negative = inhibition, usual class: inhibitors; purified 15hLO-1, xylenol orange hydroperoxide absorbance; also: potency is read from the fitted curve at half-maximal effect; % is scaled to controls: 0 for no effect and ±100 for the full control effect; nearly all actives have a fitted effect of over 55% in size
# Target sequence (P16050 whole entry, looked up): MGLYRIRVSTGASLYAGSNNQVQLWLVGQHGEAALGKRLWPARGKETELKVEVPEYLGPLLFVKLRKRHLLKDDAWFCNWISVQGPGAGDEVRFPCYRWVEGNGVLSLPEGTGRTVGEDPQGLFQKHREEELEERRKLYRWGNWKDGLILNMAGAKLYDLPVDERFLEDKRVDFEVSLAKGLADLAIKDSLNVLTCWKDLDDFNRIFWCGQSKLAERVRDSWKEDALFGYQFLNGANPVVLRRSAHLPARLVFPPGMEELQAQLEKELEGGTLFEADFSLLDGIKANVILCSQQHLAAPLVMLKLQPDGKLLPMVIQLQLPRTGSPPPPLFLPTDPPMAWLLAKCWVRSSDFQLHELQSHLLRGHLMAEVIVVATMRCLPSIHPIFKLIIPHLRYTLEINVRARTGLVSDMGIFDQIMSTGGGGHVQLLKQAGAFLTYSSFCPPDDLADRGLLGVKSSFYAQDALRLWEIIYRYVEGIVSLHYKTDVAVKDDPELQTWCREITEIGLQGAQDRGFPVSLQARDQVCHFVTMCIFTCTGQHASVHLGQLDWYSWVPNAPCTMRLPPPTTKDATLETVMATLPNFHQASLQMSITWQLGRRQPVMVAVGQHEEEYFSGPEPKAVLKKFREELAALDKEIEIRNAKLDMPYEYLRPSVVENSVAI
#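 Quantitative HTS in 25 mM Hepes pH 7.5 containing 0.01% Triton X-100: human 15hLO-1 at 40 nM, arachidonic acid at 50 uM, 6 min turnover. Product quantified via ferrous oxidation/xylenol orange, 573:405 nm absorbance ratio.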
# BRCT inh red – disrupts BRCA1 BRCT binding to phosphoprotein, red fluorophore readout. Potency, µM (series often up to 76.9 µM), for the others: at the top dose activity change, negative = inhibition, hits mostly inhibitors. AID 892. P38398. BRCT-phosphopeptide binding, red fluorescence polarization. 75,000 compounds, 0.03% hits; also: % is scaled to controls: 0 for no effect and ±100 for the full control effect
#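 Fluorescence polarization: 100 nM His-tagged BRCA1 BRCT with 100 nM TAMRA-labelled phospho-BACH1 decapeptide, phosphate buffer pH 7.3 with 150 mM NaCl, DTT, 0.01% Tween 20; 12 min RT. Binding inhibition seen as FP decrease.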
# Pol III holo inh – DNA polymerase III holoenzyme inhibition; AID 603; Potency, µM (series often up to 57.1 µM), for the others: at the highest dose activity change, negative = inhibition; reconstituted DNA polymerase III holoenzyme replication, biochemical; 71,000 compounds, 0.25% hits; also: potency is read from the fitted curve at half-maximal effect; % is scaled to controls: 0 for no effect and ±100 for the full control effect
#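 Reconstituted *E. coli* holoenzyme (0.35 nM Pol III, 1 nM beta, 154 nM SSB, 2 nM primase) was preincubated with compound for 15 min at RT. Synthesis on 1.4 nM ssM13Gori ran 35 min, then was stopped with PicoGreen/EDTA and read as dsDNA fluorescence.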
# BRCT inh green – blocks human BRCA1 BRCT binding to phosphopeptide, green readout. P38398. BRCA1 BRCT-phosphopeptide binding, green fluorescence polarization. Potency, µM (series often up to 76.9 µM), inactives show at the highest dose activity change, negative = inhibition, actives largely listed as inhibitors. 75,000 compounds, 0.05% hits;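 also: potency is read from the fitted curve at half-maximal effect; plate controls were peptide without protein for full effect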
#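 Compounds were incubated for 12 min at room temperature with a complex of 100 nM fluorescein-tagged pBACH1 decapeptide and 250 nM His-tagged BRCT protein. Buffer was phosphate pH 7.3 with EDTA, DTT and Tween 20. Disruption of binding lowers the polarization signal.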
# TsaE inh – inhibitors of E. coli YjeE (TsaE). P0AF67. purified YjeE enzyme, qHTS inhibition assay. Potency, µM. 71,000 compounds, 0.05% hits. AID 605
#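 Fluorescence polarization of a BODIPY Texas Red–ADP probe (2 uM) bound to purified YjeE (10 uM) was read after 15 min room-temperature incubation with compounds. Loss of polarization marks inhibitors; ADP serves as titrated control.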
# * hit, by the source's call; i = inactive; u = inconclusive; x = not tested or not shown; ! = a repeat was not active; [ ] = another dose, or the depositor's remark. Calls follow the shape of the dose curve; as a rule, active = well fitted curve in the direction sought with a large enough effect; inconclusive = small, poorly fitted or top-dose-only effect, or another doubt; inactive = no such curve, though single readings can be large; an effect the other way counts as inactive or inconclusive.
SMILES,Tau filament bind,ALOX15 inhib,BRCT inh red,Pol III holo inh,BRCT inh green,TsaE inh
Nc1c(C(=O)NCc2ccco2)sc2nc3c(cc12)C(=O)CCC3,20µM*,u,1%,-20%,-2%,i
C=CCn1c(SCC(=O)c2ccc(O)c(O)c2)nnc1-c1ccccc1OC,-3%,u,0%,-10%,-1%,i
Nc1cc(Cl)c(N)cc1Cl,25µM*,9%,0%,-4%,-1%,i
C/C(=C\C(=O)c1ccc(F)cc1)Nc1ccc(N2CCOCC2)cc1,6.3µM*,u,1%,-2%,-1%,i
CCOC(=O)c1ccc(N)cc1,4%[25.6 µM],4%,1%,-11%[25.6 µM],-2%[3.08 µM],i
COc1cccc([C@H]2Oc3ccc(OC)cc3/C(=N\O[C@@H]3O[C@H](COC(C)=O)[C@H](OC(C)=O)[C@H](OC(C)=O)[C@H]3OC(C)=O)[C@@H]2O)c1,x,-1%[11.4 µM],-1%[15.4 µM],x,-2%[15.4 µM],x
CCCC1(C(=O)OC)C=C2C(=C(C)C(=O)C2C)CN1 (stereo unspecified),20%,x,0%,-3%,-8%,i
COc1ccc2nc(SCC(=O)Nc3ccc(S(=O)(=O)N4CCCC4)cc3)c(C#N)cc2c1,25%,-1%,1%,-1%,5%,i
O=c1c(O)c(-c2ccc(O)cc2)oc2cc(O)cc(O)c12,32µM*!,u,-2%,-11%,4%,i
COc1ccc(-n2c(Cc3cccn3C)nnc2SCC(=O)N2CCCC2)cc1,8%,-25%,1%,1%,-2%,i
CC1=C(C(=O)Nc2ccccc2)C(c2ccco2)C(C#N)=C(SCC(=O)OC(C)C)N1 (stereo unspecified),17%,-23%,-1%,1%,3%,i
OCC1OC(c2ccc3c(c2)OCO3)C=CC1Oc1cc(Cl)cc(Cl)c1 (stereo unspecified),x,-28%[11.4 µM],1%[15.4 µM],x,0%[15.4 µM],x
COc1ccc2nc(N3CCCCC3)c(C#N)cc2c1,i,25µM*,0%,-2%,-4%,i
c1ccc(CNc2ncnc3ccc(-c4ccc5c(c4)OCO5)cc23)cc1,152%,5%,-1%,18%,-3%,i
CCOC(=O)CCS(=O)(=O)c1nc(-c2ccccc2)cc(C(F)(F)F)n1,u,-12%,-1%,-6%,1%,i
COc1ccccc1Nc1nc(-c2cccs2)cs1,13µM*,u,1%,-3%,3%,i
O=C1c2cc([N+](=O)[O-])ccc2-c2ccc3c4ccc5c6c(ccc(c7ccc1c2c73)c64)C(=O)c1cc([N+](=O)[O-])ccc1-5,1.6µM*,-17%[11.4 µM],-7%[15.4 µM],4µM*,-4%[15.4 µM],i
Cn1cnnc1SCC(=O)N1c2ccccc2-c2c(ssc2=S)C1(C)C,u,-20%,0%,-2%,-4%,i
CC(=O)C1=C(C)NC(SCC(=O)c2ccc(Cl)c(Cl)c2)=C(C#N)C1c1ccco1 (stereo unspecified),1µM*,13µM*,4%,-12%,3%,i
C[C@@]12C=CC(=O)C=C1CC[C@H]1[C@H]3CC[C@](O)(C(=O)CO)[C@]3(C)CC(=O)[C@@H]12,-4%[25.6 µM],11%[25.6 µM],1%[34.4 µM],-5%[25.6 µM],1%[34.4 µM],i
CC(C)C(=O)N(c1ccc2oc(=O)sc2c1)S(=O)(=O)c1cccs1,-18%,20µM*,0%,-6%,-1%,i
Cc1c(C(=O)Nc2ccc(N3CCOCC3)cc2)oc2ccccc12,25µM*,-7%,1%,-1%,-1%,i
O=C(O)CCC(=O)Nc1ccc(C(=O)OC2CCCCC2)cc1,4%,-2%,0%,-2%,-4%,i
Cc1ccc(-c2cc3c(nn2)-c2ccccc2C3=O)cc1,1µM*,0%[11.4 µM],-1%,-6%[11.4 µM],-2%,i
COc1nc(Nc2ccc(O)cc2)nc(OC(C(F)(F)F)C(F)(F)F)n1,-11%,25µM*,-3%,2%,-3%,i
SMILES,Tau filament bind,ALOX15 inhib,BRCT inh red,Pol III holo inh,BRCT inh green,TsaE inh
Clc1ccc(OCc2nnc3n2N=C(c2ccc4c(c2)OCCO4)CS3)c(Cl)c1,138%,-20%,-3%,7%,-4%,i
CC(=O)Oc1ccc(N(C(C)=O)S(=O)(=O)c2cccs2)cc1,-2%,9%,0%,-2%,0%,i
CC(=O)c1cccc(NS(=O)(=O)c2cccc(C(=O)O)c2)c1,x,6%,-1%,x,0%,x
CCc1nnc2n1N=C(c1ccc(-c3cc(Cl)ccc3Cl)o1)CS2,16µM*,-6%,0%,-13%,1%,i
c1ncc(-c2ccoc2)c(NC2CC2)n1,66%,u,2%,-3%,-2%,i
NC[C@H]1O[C@H](n2cnc3c(N)ncnc32)C[C@@H]1O,-12%[11.4 µM],-6%[11.4 µM],1%[15.4 µM],-6%[11.4 µM],1%[15.4 µM],i
N=C(N)SCc1cc(Cl)cc(Cl)c1O,-2%[11.4 µM],-6%[11.4 µM],-1%[15.4 µM],-7%[11.4 µM],-6%[15.4 µM],i
Cn1c(NCc2cccc(Br)c2)nc2ccccc21,7%,10µM*,0%,-7%,-1%,i
COCCn1c(=N)c(C(=O)NCc2ccco2)cc2c(=O)n3ccccc3nc21,95%,-12%,-1%,-8%,-1%,i
C[C@H]1[C@H](C)OC(=O)C[C@H](O)C[C@H](O)C[C@H](O)CC[C@H](O)[C@H](O)CC(=O)C[C@H](O)[C@H](C(=O)O)[C@H](O)C[C@H](O[C@@H]2O[C@@H](C)[C@H](O)[C@@H](N)[C@@H]2O)C=CC=CC=CC=CCCC=CC=C[C@@](C)(O)[C@H]1O,24%[11.4 µM],u,-2%[15.4 µM],-1%[11.4 µM],6%[15.4 µM],i
CN(C)c1ccc(-c2ccc3ncnc(N4CCNCC4)c3c2)cc1,13µM*,-1%,-2%,-13%,-1%,i
CC(C)c1ccc(CNc2ccc(N3CCOCC3)cc2)cc1,25µM*,7.9µM*,2%,-5%,-7%,i
Cc1ccc(-c2noc(CN(C(=O)CCCN3C(=O)c4ccccc4C3=O)C(C)C)n2)cc1,16µM*,-6%,0%,0%,-6%,i
Cc1oc(-c2cc(Cl)ccc2Cl)cc1-c1nn2c(C)nnc2s1,8%,-1%,-2%,7%,-2%,i
COc1ccc2c(c1)O[C@H](c1cccc(C(F)(F)F)c1)[C@@H](O)C2=O,x,6%[11.4 µM],0%[15.4 µM],x,0%[15.4 µM],x

# From PubChem
